From PubChem BioAssay AID2284159 (EPA ToxCast)
Activity calls are given as the source filed them. The calls were made as follows: active = hit-call score of the fitted dose curve at least 0.9, where 1 is the maximum; inactive = score below 0.9.

target: human Dopamine Receptor D2L, DRD2 (gene 1813) (UniProt P14416); test: ERF_FR_GPCR_hDRD2: Eurofins (ERF) G Protein-Coupled Receptor (GPCR) Radioligand Binding LeadHunter Assay for human Dopamine Receptor D2L Antagonism
Protocol: ERF_FR_GPCR_hDRD2 is a biochemical, single-readout assay that uses extracted gene-proteins in a cell-free assay. Measurements were taken 1 hour after chemical dosing in a 96-well plate. See D2L Human Dopamine GPCR Binding (Antagonist Radioligand) Assay, Cerep.ERF_FR_GPCR_hDRD2 is an assay component calculated from the ERF_FR_GPCR_hDRD2 assay. It is designed to measure radioligand binding using a type of binding reporter as detected by scintillation counting with radiometry technology.Data from the assay component ERF_FR_GPCR_hDRD2 was analyzed at the assay endpoint, ERF_FR_GPCR_hDRD2, in the positive analysis fitting direction relative to DMSO as the negative control and baseline of activity. Using a type of binding reporter, loss-of-signal activity can be used to understand changes in binding as they relate to gene DRD2. To generalize the intended target to other relatable targets, this assay endpoint is annotated to the gpcr intended target family, where the subfamily is dopamine.
Human cells are incubated for 60 minutes at room temprature with [3H]methyl-spiperone ligand (0.3 nM) and Butaclamol as control inhibitor.Test Sample Requirements: Minimum for 1) Screen: 60 ul of 10 mM stock -OR- 1 mg (pre-weighed) for 10 uM final testing. 2) Dose Response: 90 ul of 10 mM stock -OR- 1 mg (pre-weighed) for a top concentration at 10 uM.

Chain of human Dopamine Receptor D2L, DRD2 (gene 1813) (P14416 whole entry, looked up): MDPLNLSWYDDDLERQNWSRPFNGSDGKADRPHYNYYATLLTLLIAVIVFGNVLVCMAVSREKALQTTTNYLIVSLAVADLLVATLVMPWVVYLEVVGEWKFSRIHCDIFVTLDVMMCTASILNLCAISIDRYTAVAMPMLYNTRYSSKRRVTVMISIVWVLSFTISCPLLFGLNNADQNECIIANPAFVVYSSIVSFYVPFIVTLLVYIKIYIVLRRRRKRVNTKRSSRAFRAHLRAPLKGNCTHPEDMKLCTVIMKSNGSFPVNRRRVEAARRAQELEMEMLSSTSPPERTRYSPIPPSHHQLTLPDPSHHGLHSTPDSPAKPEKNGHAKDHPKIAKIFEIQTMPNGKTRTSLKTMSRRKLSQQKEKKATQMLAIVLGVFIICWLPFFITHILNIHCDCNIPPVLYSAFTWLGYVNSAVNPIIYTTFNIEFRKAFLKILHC

Row | Compound | AC50
1 | O=C(/C=C/c1ccc(O)cc1)CC(=O)/C=C/c1ccc(O)cc1 | 1550 nM (active)
